Shiga inhibitor – A qHTS for Small Molecule Inhibitors of Shiga Toxin; Vero cells, Shiga toxin protein synthesis inhibition reporter; inhibition, % at 38.7 µM; actives 9.2% (n = 290,000); in the data active means inhibition mostly above about 28%, no sharp cut-off; inactive means mostly below about 43%; further: 0% is about no effect
Pf growth 96h – Primary qHTS for delayed death inhibitors of the malarial parasite plastid, 96 hour incubation; P. falciparum luciferase reporter growth, 96 h; Potency, µM (titrated, usually from 28.7 µM), for the others: at the top dose activity change, negative = inhibition, usual class: inhibitors; actives 6.9% (n = 320,000); active means well fitted inhibition curve with a large enough effect; inconclusive means small, poorly fitted or top-dose-only effect, or another doubt; inactive means no such curve, though single readings can be large or run the other way; further: potency means the concentration at half of the fitted maximal effect; on the % scale 0 is the no-effect control and ±100 the full control effect
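P. falciparum expressing integrated firefly luciferase, in erythrocytes at 2% hematocrit, 0.05% parasitemia, incubated with compounds 96 h at 37 C, 5% CO2. Growth inhibition read as loss of luminescence; two-generation exposure targets delayed-death apicoplast inhibitors.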
Cycloheximide cs – Cycloheximide Counterscreen for Small Molecule Inhibitors of Shiga Toxin | max response, % | AID 2314, 2010 | cell reporter, cycloheximide protein synthesis inhibition counterscreen | actives 12% (n = 300,000); in the data active means max response mostly above about 13%, no sharp cut-off; inactive means mostly below about 14%; further: read at 38.3 µM for the half of the compounds with a filed dose; 0% is about no effect
SARS PLP yeast – qHTS of Yeast-based Assay for SARS-CoV PLP; S. cerevisiae expressing SARS-CoV PLpro, growth rescue; Potency, µM (series often up to 32.9 µM), for the others: top-dose activity, positive = growth rescue, most hits filed as activators; actives 0.19% (n = 330,000); further: potency means the concentration at half of the fitted maximal effect; 0% is about no effect; nearly all actives have a fitted effect of over 55% in size
Pf growth 48h – Primary qHTS for delayed death inhibitors of the malarial parasite plastid, 48 hour incubation | P. falciparum luciferase growth in erythrocytes, 48 h | Potency, µM (titrated, usually from 28.7 µM), without a hit: top-dose activity change, negative = inhibition, usual class: inhibitors | actives 5.9% (n = 310,000) | AID 504832, 2011; active means well fitted inhibition curve with a large enough effect; inconclusive means small, poorly fitted or top-dose-only effect, or another doubt; inactive means no such curve, though single readings can be large or run the other way; further: potency means the concentration at half of the fitted maximal effect; on the % scale 0 is the no-effect control and ±100 the full control effect
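Cell-based growth assay: transgenic P. falciparum expressing firefly luciferase, cultured in red cells within RPMI 1640 containing 0.5% w/v Albumax, 24 mM bicarbonate and gentamycin. A drop in luciferase activity indicates inhibition.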
NS1 inh – qHTS Assay for Inhibitors of Influenza NS1 Protein Function. Potency, µM (titrated, usually from 46.1 µM), for the others: at the highest dose activity, positive = more growth. actives 0.4% (n = 270,000). AID 2326, 2010; further: potency means the concentration at half of the fitted maximal effect; actives are rising curves; nearly all actives have a fitted effect of over 50% in size
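S. cerevisiae expressing influenza A NS1, grown in glucose, washed, then diluted 1:100 into pH 6.0 -URA galactose medium with 23 nl compound. Growth recovery read as OD600; NS1-free strain serves as control.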
Active calls of the source: *; u = inconclusive; x = no result shown; + = active, no number. In the library only some 21% were active in any assay of this set; here they are far more common. Unless noted, the call rests on the fitted dose curve.

SMILES	Shiga inhibitor	Pf growth 96h	Cycloheximide cs	SARS PLP yeast	Pf growth 48h	NS1 inh
COc1cccc(/C=N/N2CCN(c3ccccc3OC)CC2)c1	+	57%	49*	-4%	94%	6%
O=C(COC(=O)c1ccccc1NCc1ccco1)Nc1ccc2c(c1)OCO2	62*	56%	27*	-4%	39%	6%
CCOc1ccc2oc(C(=O)OCC(=O)N3C(C)CCCC3C)c(C)c2c1 (stereo not drawn)	x	u	x	2%	u	x
CCN1C(=NCCc2cccs2)N[C@@H](CCc2ccccc2)[C@H](C(=O)NCCc2cccs2)[C@H]1C	-3	7%	2	-7%	1.5µM*	8%
Nc1ccccc1NC(=O)c1ccc(CNC(=O)OCc2cccnc2)cc1	7	x	-2	x	x	x
CC1(C)Cc2c(cnn2-c2cccc(F)c2)C(NC(=O)CN2CCCC2=O)C1 (stereo not drawn)	11*	u	11*	-2%	-13%	18%
O=C(Nc1ccc(Nc2ccccc2)cc1)c1ccc(Br)cc1	-7	18%	-4	u	-9%	9%
O=C(NC(=S)Nc1ccccc1Cl)c1cncc(C#Cc2ccccc2)c1	-7	32%	-5	-1%	-1%	1%
Nc1ccc(N2CCCCC2)c2nonc12	26	-37%	-2	1%	u	1%
CCN(CC(=O)Nc1cc(Cl)ccc1C)C(=O)COc1cccc2c1OC(C)(C)C2	-15	-12%	-2	1%	u	0%
COc1ccc2c(Cl)c(C(=O)N/N=C/c3ccc4c(c3)OCO4)sc2c1	8	u	6	3%	1%	1%
COc1ccc(CC(=O)N[C@@H]2c3ccccc3CC[C@H]2OCc2ccccc2)cc1	x	x	x	-15%	x	x
NC(=O)C1CCN(S(=O)(=O)c2cccc(C(=O)O)c2)CC1	-2	x	-1	-4%	-6%	6%
COCNc1nc(OCC#N)nc(N(C)C)n1	-5	u	-2	0%	29%	4%
O=C(Nc1nccs1)c1ccc2c(=O)n3c(nc2c1)CCCCC3	98*	54%	19*	-22%	145%	-11%
O=C(NCc1ccco1)c1ccc(-c2cccc(Cl)c2)o1	71*	-2%	52*	-1%	51%	-2%
Cc1ccc(CS(=O)(=O)c2ncc(Cl)c(C(=O)Nc3nnc(C(C)C)s3)n2)cc1	75*	u	52*	9%	20%	3%
Clc1ccc(-c2nnc3sc(-c4ccc(Br)o4)nn23)cc1	-12	u	1	-2%	u	11%
COc1ccc(C2C(C(=O)c3cccs3)=C(O)C(=O)N2Cc2cccnc2)cc1OC (stereo not drawn)	110*	-11%	38*	-2%	0%	-4%
C(=N\Nc1nc(N2CCCCC2)nc(N2CCCCC2)n1)/c1c[nH]c2ccccc12	-4	6.6µM*	10	-4%	u	0%
COc1ccc(S(=O)(=O)N2CCC3(CC2)OCCN3S(=O)(=O)c2ccc(OC)cc2)cc1	x	9.3µM*	x	-3%	u	x
O=C(Cn1cc(C(=O)C2CC2)c2ccccc21)NCC1CCCO1 (stereo not drawn)	-10	u	1	6%	-4%	4%
CC(C)(C)c1cc(NC(=O)COC(=O)c2ccc3c(=O)n4c(nc3c2)CCC4)n(-c2ccccc2)n1	29	6%	16*	-11%	2%	-15%
COc1ccc(S(=O)(=O)N2CCC(C(=O)NCc3ccccc3)CC2)cc1OC	3	16%	-4	-1%	-7%	2%
CC(C)(C)C1CCC(=NNC(=O)c2cc3c(s2)CCCC3)CC1 (stereo not drawn)	-3	5%	-2	-9%	2%	5%
SMILES	Shiga inhibitor	Pf growth 96h	Cycloheximide cs	SARS PLP yeast	Pf growth 48h	NS1 inh
Cc1ccc(NC(=O)NCCN2CCCCC2)cc1C	19	17µM*	8	2%	2%	-13%
C/C(=N\Nc1ccc([N+](=O)[O-])cc1)c1cccc(N)c1	123*	144%	39*	-18%	178%	-74%
CN(Cc1ccccc1Br)C(=O)CSc1nnnn1C1CC1	x	3.3µM*	x	0%	u	x
Cc1ccc(N=Nc2c(N)nn3c(C)cc(C)nc23)cc1	15	6%	21*	22%	25%	6%
Cc1cc(Cl)ccc1OCC(=O)OCC(=O)NC1CCCC1	x	2%	x	-10%	-1%	x
COc1ccc(S(=O)(=O)N(CCO)c2ccccc2CN(C)CC=Cc2ccc(Cl)cc2)cc1	-4	x	4	x	x	x
CCN(C(=O)CSc1cccc[n+]1[O-])C1CCCCC1	x	x	x	-3%	x	x
Nc1cccn2c(-c3ccc(Cl)cc3)cnc12	197*	207%	47*	-9%	234%	x
C/C(=N/NC(=O)c1ccncc1)c1ccccc1	x	-10%	9	-1%	35%	1%
Nc1cc(OC(=O)c2c(F)cccc2Cl)nn1S(=O)(=O)c1ccccc1	-7	10µM*	-1	4%	23%	-3%
COc1ccc(C2=Nn3c(nnc3-c3ccccc3OC)SC2)cc1	-2	x	-12	x	x	x
O=C(c1cc(C2CC2)on1)N1CCN(c2ccc(F)cc2)CC1	3	79%	1	6%	9%	0%
O=C(COc1ccc(Cl)cc1Cl)OCn1nnc2ccccc2c1=O	-14	24%	2	-5%	x	2%
O=C(NC(=S)Nc1ccccc1O)c1ccc(Cl)cc1Cl	94*	16%	30*	-6%	27%	-87%
Cc1cc(NCc2ccco2)nc2cc(O)ccc12	1	5.2µM*	0	18%	3.3µM*	-4%
CCCOc1cccc(-c2nc3ccccc3c(=O)o2)c1	79*	u	51*	-2%	66%	-6%
CCCCSc1nc2sc3c(c2c(=O)n1-c1ccccc1)CCN(C)C3	-9	4.1µM*	-2	-1%	5.2µM*	0%

Screens from PubChem.
